Measured values reported in PubChem BioAssay AID488857 (Sanford-Burnham Center for Chemical Genomics, 2010).
Hit rate of the full screen: of about 1,400 compounds, about 560 (40%) were called active.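 How the source made its calls: active means mean inhibition over duplicate tests at 10 µM above 50%; inactive means the rest.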 The set was probably picked from earlier hits. Some of the results follow.

Assay: ASC/caspase-1 reporter retest in S. cerevisiae at one dose, specificity check for NALP1 project (AID 488857)
Conditions: S. cerevisiae ASC/Caspase-1, beta-galactosidase luminescence, 24 h; at 10 µM; hits give high values

inhibition, active:
Oc1c(I)cc(Cl)c2cccnc12 97.2%
O=C1C=CC(=O)N1c1ccc(OC(F)F)cc1 71%
Cc1cc(C)cc(Cn2ncc(Cl)c(Cl)c2=O)c1 57.6%
CCC(C)NC(=O)c1cc2cc3ccc(OC)cc3nc2s1 (configuration not stated) 56.8%
Cn1cccc1/C=N/N1CCN(Cc2ccc(Cl)cc2)CC1 51.9%
O=C(CCSCc1cccc(Cl)c1)NCCc1ccccc1 64.2%
COc1ccc(/C=C/C(=O)Nc2ccc3c(c2)CCC3)cc1OC 86.2%
CC1(C)CCSC(/C=C/c2ccccc2)=N1 92%
O=C(COc1cccc2ccccc12)N1CCN(c2ccccc2)CC1 52%
Brc1ccc2c(c1)OCCOCCOc1cc(Br)ccc1OCCOCCOCCO2 64.6%
O=S(=O)(Nc1cc(Sc2cccc3cccnc23)c(O)c2ccccc12)c1ccc(F)cc1 90.7%
CC1CCN(c2nc(CN3CCCCC3)nc3scc(-c4ccccc4)c23)CC1 65.8%
O=C(Nc1cccc(O)c1)c1noc2c1CCc1ccccc1-2 87%
Cn1nc(-c2ccc(Cl)cc2)nc2c(=O)n(C)c(=O)nc1-2 97.8%
Cc1ccc(OCc2nc(-c3ccc(Cl)cc3)n[nH]2)cc1 78.2%
CCOc1ccc(NC(=O)c2csc3c2CCCC3)cc1 70.2%
O=[N+]([O-])/C=C/c1ccc2c(ccn2Cc2ccccc2)c1 98.8%
O=C1C=CCC(/C=C/c2ccccc2)O1 (configuration not stated) 63%
Cc1cc(Nc2ccccc2)nn1C(=O)c1ccccc1 58%
CC1CCCN(c2nc(NCc3ccco3)nc(N)c2[N+](=O)[O-])C1 (configuration not stated) 62%
OC(CSc1c(Cl)cccc1Cl)CN1CCN(c2ccccc2F)CC1 (configuration not stated) 50.8%
CN(C)CCCN(C(=O)c1ccc2c(c1)CCCC2)c1nc2ccc(F)cc2s1 61.3%
O=c1c(Br)c(N2CCCC2)cnn1-c1ccccc1 64.9%
CCCNC(=O)c1nnsc1S(=O)c1ccc(Cl)cc1 (configuration not stated) 96.7%
Cc1cccc2sc(N(CCCN(C)C)C(=O)c3sc4ccccc4c3Cl)nc12 63.2%
CCN1CCN(c2cc(C(C)C)nc3c(-c4ccccc4)c(C)nn23)CC1 52.5%
CCC(=O)Nc1cccc(-c2nc3ccccc3o2)c1 78.7%
N/C(Cc1cccs1)=N\OC(=O)COc1ccccc1Cl 59.1%
N/C(Cc1ccc(Cl)cc1Cl)=N\OC(=O)c1cccs1 53.2%
CC[n+]1c(/C=C2\Sc3ccccc3N2C)ccc2cccc(C)c21 98.1%
CCOc1ccc(C(=O)C(CCC(CN(C)C)C(=O)c2ccc(OCC)cc2)CN(C)C)cc1 (configuration not stated) 63.5%
CNC(=O)c1nnsc1S(=O)c1ccc(Cl)cc1 (configuration not stated) 78.5%

inhibition, inactive:
CCOC(=O)c1c(C(F)(F)C(F)(F)C(F)(F)C(F)(F)F)n[nH]c1C 25.5%
C=C(C)C(=O)Nc1nnc(-c2cccs2)s1 36.6%
O=C1c2ccccc2C(=O)c2c1ncn2-c1ccccc1 45.6%
Cc1cc(Cl)c(OCCCCN2CCOCC2)c(Br)c1 30.6%
O=C(CCN1CCc2ccccc2C(c2ccccc2)C1)c1ccc2c(c1)OCCO2 (configuration not stated) 24.4%
Cc1nc(NC(=O)/C=C/c2ccccc2)n[nH]1 48.2%
Cc1c(Cl)c([N+](=O)[O-])nn1Cc1ccc(C(=O)N/N=C\c2ccccn2)o1 31.1%
CC(NC(=O)/C(C#N)=C/c1ccc([N+](=O)[O-])o1)c1ccccc1 (configuration not stated) 36.7%
COC(=O)c1ccccc1SC1CC(=O)N(c2cccc(C)c2)C1=O (configuration not stated) 37.6%
CC1=NN(c2ccc(C)cc2C)C(=O)C1C(c1cccc(O)c1)C1C(=O)N(c2ccc(C)cc2C)N=C1C (configuration not stated) 43.8%
COc1ccccc1N1C(=O)C2CCC(c3ccccc3)CC2C1=O (configuration not stated) 27.9%
COC(=O)c1sccc1NC(=O)c1csc(C)c1 49%
CC(OC(=O)CC(NC(=O)c1ccccc1Cl)c1ccccc1)C(=O)Nc1cccc(Cl)c1Cl (configuration not stated) 34.5%
CCOC(=O)CSc1nnc(-c2ccccc2)c(=O)[nH]1 45%
CCOC(=O)c1nc(C)sc1-c1ccnn1S(=O)(=O)c1ccc(C)cc1 45.4%
CN(C)S(=O)(=O)c1cccc2c1C(=O)c1ccccc1C2=O 44.5%
CC(C)(C)C1=CC(=O)C(=O)C(C(C)(C)C)=C1 12.5%
CN(C)/C=N/n1cnc2ccccc2c1=O 32%
Cc1sc(-c2ccncc2)nc1OC(=O)c1ccccc1 36.9%
COc1cccc(N2CCN(C3CCCC(C)C3)CC2)c1 (configuration not stated) 38%
COc1ccc(CNc2nc(C)c([N+](=O)[O-])c(C)c2C#N)cc1 45.5%
COc1ccc(CNCCSc2nnnn2C)cc1OC 40.2%
CC1=C(C(=O)Nc2ccc(Cl)cc2)C(c2ccncc2)C(C#N)=C(SCC(N)=O)N1 (configuration not stated) 30.2%
Cc1ccc(NC(=O)c2cccc(S(=O)(=O)N(C)c3ccccc3)c2)cc1S(=O)(=O)N1CCOCC1 36.1%
COC(=O)/C(=N/Nc1ccc(C)cc1)N1CCCc2ccccc21 40.6%
CC(C)C(=O)N(Cc1ccccc1)c1ccccn1 21.7%
C#CCOc1c(Br)cc(/C=N/O)cc1OCC 17.9%
O=C(CCCN1C(=O)c2ccccc2C1=O)Oc1ccc(Cl)cc1 31.9%
CCc1ccc(C(=O)NCc2ccc(Cl)cc2Cl)cc1 49.6%
Cc1cc(C)cc(NS(=O)(=O)c2ccc(NC(=S)Nc3ccccc3)cc2)c1 23.9%
Cc1ccc(/C=C/C(=O)NCc2ccc3c(c2)OCO3)o1 42.4%
COc1cccc(CN(C)CC(=O)Nc2cccc(S(N)(=O)=O)c2)c1OC 32.5%
CCOC(=O)c1ccc(N2CCOCC2)c(NC(=O)COCC(=O)O)c1 9.9%
N#Cc1cnn(-c2ncnc3sc4c(c23)CCCC4)c1N 37.2%
CCN(CC)S(=O)(=O)c1ccc(NS(=O)(=O)c2cccs2)cc1 29.6%
